This is an account of results in PubChem BioAssay (NCATS).

Structures are written as SMILES. Values joined by “and” are separate entries in the source; they are usually repeats but may differ in a detail not shown here. Identical values can stand only once. Unmarked numbers belong to inactive results. Records with an inconclusive call do not appear. Active and inactive are the calls of the source. Unless noted, calls come from the whole dose curve; as a rule, active = well fitted curve in the direction sought with a large enough effect; inconclusive = small, poorly fitted or top-dose-only effect, or another doubt; inactive = no such curve, though single readings can be large; an effect the other way counts as inactive or inconclusive.

The nature of assay [1]: Cell Viability - N2a (AID 540).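 For activity change, negative = cytotoxicity: plate controls were DMSO alone for no effect and tamoxifen control for full effect.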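 Note: cells exposed to compound for 40 h at 37 °C; nearly all actives have a fitted effect of over 45% in size.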 Note: potency is the fitted concentration of half-maximal effect. Particulars: N2a mouse neuroblastoma cell viability; activity change, negative = cytotoxicity: at 92.2 µM (top of the series). The method, boiled down: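 Luminescent ATP signal (CellTiter-Glo, 20 min at room temperature) served as the viability read-out after N2a cells were treated with compounds for 40 hours at 37 °C. Concentration-response data were fitted to the Hill equation for AC50.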

The nature of assay [2]: Cell Viability - Renal Proximal Tubule (AID 545). Note: nearly all actives have a fitted effect of over 40% in size. Particulars: renal proximal tubule cells viability, primary cells of rat origin; at 91.7 µM (top of the series). The essentials: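 Rat kidney proximal tubule cells, freshly isolated; 1000 cells/well, 5 hr settle, compound 40 hr 37 °C. CellTiter-Glo 20 min RT, luminescence read. AC50 by standard Hill fit.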
A short description of assay [3]: Cellular Toxicity (caspase-3) Jurkat (AID 655).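 Note: cells exposed to compound for 16 h at 37 °C before reading.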 Particulars: Jurkat caspase-3 activation, luminescence, DMSO = 0%, tamoxifen = 100%; at 92.2 µM (top of the series). The method, boiled down:
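Luminescent caspase-3/7 readout (aminoluciferin substrate cleavage) in human T-cell leukemia Jurkat cells after 16 hr compound exposure. Concentration-response normalized to DMSO and 100 uM tamoxifen; AC50 by standard Hill equation.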

The nature of assay [4]: Cell Viability - LYMP1-003 - Assay at 24 hr (AID 963).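 Note: plate controls were DMSO only for no effect and tetraoctylammonium bromide positive control for full effect.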 The essentials: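 Cells seeded at 2500/well, 5 hr at 37 C; compounds added; 24 hr at 37 C; CellTiter-Glo added, 30 min room temperature; luminescence read. Decrease in ATP taken as cytotoxicity, AC50 from Hill modelling.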
The nature of assay [5]: Cell Viability - LYMP2-004 (AID 966).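 Note: plate controls were DMSO only for no effect and tetraoctylammonium bromide control for full effect; nearly all actives have a fitted effect of over 65% in size.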 The method, boiled down:
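Cells seeded 2500/well, rested 5 hr at 37 C, dosed across a concentration series, incubated 24 hr at 37 C, then CellTiter-Glo added for 30 min at room temperature and luminescence read. Hill fitting gave AC50.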

Assay [6] in a line: Cell Viability - LYMP2-005 (AID 967).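 Note: plate controls were DMSO only for no effect and 92 µM tetraoctylammonium bromide control for full effect.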 The essentials:
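Steps: seed 2500 LYMP2-005 cells/well, incubate 5 h at 37 C, add compound, incubate 24 h at 37 C, add CellTiter-Glo, wait 30 min at RT, read luminescence. Concentration-response data fitted to Hill equation for AC50.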

Assay [7] in a line: Cell Viability - LYMP2-015 (AID 971).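 Note: 0% = DMSO only and full effect = 92 µM tetraoctylammonium bromide; nearly all actives have a fitted effect of over 55% in size.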 The method, boiled down: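 Luminescent ATP read-out (CellTiter-Glo) served as the viability measure after lymphoblastoid cells were exposed to compounds for 24 hours at 37 C. Concentration-response data were fitted with the Hill equation to give AC50.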
Assay [8] can be described thus: Cell Viability - LYMP2-019 (AID 973).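 Note: 0% = DMSO alone and full effect = 92 µM tetraoctylammonium bromide; nearly all actives have a fitted effect of over 55% in size.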 The essentials: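 Luminescent ATP read-out (CellTiter-Glo, 30 min room temperature) served as the viability measure after 24 hr treatment of lymphoblastoid cells at 37 C. Concentration-response data were fitted to the Hill equation for AC50.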
Assay [9] can be described thus: Cell Viability - LYMP2-021 (AID 974).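 Note: compound exposure lasts 24 hours at 37 °C; % is set by controls: 0 for no effect and ±100 for the full control effect; nearly all actives have a fitted effect of over 55% in size.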 The essentials: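 Plate 2500 lymphoblastoid cells per well and incubate 5 hr at 37 C. Add compounds over a concentration range and incubate 24 hr at 37 C. Add CellTiter-Glo, wait 30 min at room temperature, read luminescence.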
The nature of assay [10]: Cell Viability - LYMP2-023 (AID 975).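 Note: cellular ATP measured by luciferase luminescence as viability proxy; plate controls were DMSO only for no effect and 92 µM tetraoctylammonium bromide control for full effect; nearly all actives have a fitted effect of over 55% in size.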 The method, boiled down:
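2500 cells/well, 5 hr 37 C; cpd 24 hr 37 C; CellTiter-Glo, 30 min RT; luminescence. qHTS conc-response, Hill fit -> AC50. Pos ctrl tetraoctylammonium bromide.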

Assay [11] is described as follows: Cell Viability - LYMP2-025 (AID 976).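 Note: plate controls were DMSO only for no effect and tetraoctylammonium bromide control for full effect.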 The essentials: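 Seed 2500 LYMP2-025 cells/well; 5 hr at 37 C; add compound; 24 hr at 37 C; add CellTiter-Glo; 30 min RT; read luminescence. AC50 from Hill-modelled concentration-response.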
Assay [12] in a line: Cell Viability - LYMP2-002 (AID 977).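 Note: compound exposure lasted 24 h at 37 °C; plate controls were DMSO only for no effect and 92 µM tetraoctylammonium bromide for full effect.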 The method, boiled down: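 Human lymphoblastoid LYMP2-002 cells, 2500 per well, exposed to compounds for 24 h at 37 C in complete medium; viability read as intracellular ATP by CellTiter-Glo luminescence, AC50 from Hill fits.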
A short description of assay [13]: Cell Viability - LYMP2-006 (AID 978). For activity change, negative = cytotoxicity: % is set by controls: 0 for no effect and ±100 for the full control effect. Note: nearly all actives have a fitted effect of over 60% in size. Note: potency is the fitted concentration of half-maximal effect. The essentials: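 qHTS, 1536-well; 2500 cells/well, 5 hr 37 C; cpd 24 hr 37 C; CellTiter-Glo 30 min RT; luminescence. Tetraoctylammonium bromide pos. ctrl. AC50 via Hill eqn.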
Assay [14] in a line: Cell Viability - LYMP2-008 (AID 980). Note: % is set by controls: 0 for no effect and ±100 for the full control effect; nearly all actives have a fitted effect of over 60% in size. The method, boiled down:
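qHTS, human lymphoblastoid line, 2500 cells/well; 5 hr preincubation, 24 hr compound, 37 C. CellTiter-Glo ATP luminescence. AC50 via Hill equation. Tetraoctylammonium bromide positive control.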

Assay [15] is described as follows: Cell Viability - LYMP2-026 (AID 989). Note: % is set by controls: 0 for no effect and ±100 for the full control effect; nearly all actives have a fitted effect of over 50% in size. The essentials: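 Luminescent ATP signal (CellTiter-Glo, 30 min room temperature) measures viable lymphoblastoid cells after 24 hr compound treatment at 37 C. Decreased ATP reflects acute toxicity; AC50 values come from Hill-equation modeling.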
Assay [16] can be described thus: Cell Viability - LYMP1-002 - Assay at 24 hr (AID 993). Note: % is set by controls: 0 for no effect and ±100 for the full control effect. The method, boiled down: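 Cells plated 2500/well, 5 hr 37 C; compounds added, 24 hr 37 C; CellTiter-Glo added, 30 min RT; luminescence read. Tetraoctylammonium bromide positive control. Hill-equation AC50.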
The nature of assay [17]: Cell Viability - LYMP1-002 - Assay at 40 hr (AID 994).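 Note: 0% = DMSO only and full inhibition = 92 µM tetraoctylammonium bromide; nearly all actives have a fitted effect of over 60% in size.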 The method, boiled down:
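Luminescent ATP signal served as the viability readout, with decreases taken as toxicity. Cells were treated with compounds across a concentration range for 40 hours at 37 C, and AC50 values came from standard Hill modeling.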

In assay [18] the target is Retinoic acid receptor RXR-alpha (Homo sapiens) (UniProt P19793). The experiment in a line: qHTS assay for small molecule antagonists of retinoid X receptor alpha signaling (AID 588546; active = well fitted inhibition curve with a large enough effect in the signal ratio, with a control signal flat, not every such curve was filed as active; the % refers to the signal ratio;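 note: cells stimulated with 9-cis-retinoic acid as agonist; % is set by controls: 0 for no effect and ±100 for the full control effect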). The following applies: HEK293T RXRa-UAS-bla, beta-lactamase ratio, antagonist mode. The essentials:
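Beta-lactamase reporter inhibition, read as CCF4 fluorescence ratio (ex 405, em 460/530 nm) after 2 h at RT. HEK293T UAS-bla cells, 2500/well, were stimulated with 9-cis-RA at 500 or 100 nM final alongside test compound for 18 h at 37 C.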
In general terms: Quantitative high-throughput screening tests each substance at several concentrations.

A short description of assay [19]: qHTS assay for small molecule agonists of the antioxidant response element (ARE) signaling pathway measured by Nrf2-dependant transcriptional activity - cell viability counter screen (AID 720653; active = well fitted curve in the direction sought with a large enough effect in the repeat runs; an effect the other way counts as inactive or inconclusive; note: % is set by controls: 0 for no effect and ±100 for the full control effect). Particulars: ARE-bla HepG2 viability, CellTiter-Glo ATP luminescence, 16 h; max response: hits give low values. The method, boiled down: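 ARE-bla HepG2 cells treated with compounds for 16 h at 37C; this counter screen measures viability as intracellular ATP by CellTiter-Glo luminescence after 30 min at room temperature.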

Assay [20] is described as follows: qHTS assay for cell viability of the p53RE-bla HCT-116 cell line (AID 743292). The essentials:
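Viability of compound-treated p53RE-bla HCT-116 cells is taken from ATP-dependent luciferase luminescence. Treatment lasts 16 h at 37 C after a 5 h settling period; detection follows 30 min at room temperature.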

Sequence of Retinoic acid receptor RXR-alpha (Homo sapiens) (P19793 whole entry, looked up): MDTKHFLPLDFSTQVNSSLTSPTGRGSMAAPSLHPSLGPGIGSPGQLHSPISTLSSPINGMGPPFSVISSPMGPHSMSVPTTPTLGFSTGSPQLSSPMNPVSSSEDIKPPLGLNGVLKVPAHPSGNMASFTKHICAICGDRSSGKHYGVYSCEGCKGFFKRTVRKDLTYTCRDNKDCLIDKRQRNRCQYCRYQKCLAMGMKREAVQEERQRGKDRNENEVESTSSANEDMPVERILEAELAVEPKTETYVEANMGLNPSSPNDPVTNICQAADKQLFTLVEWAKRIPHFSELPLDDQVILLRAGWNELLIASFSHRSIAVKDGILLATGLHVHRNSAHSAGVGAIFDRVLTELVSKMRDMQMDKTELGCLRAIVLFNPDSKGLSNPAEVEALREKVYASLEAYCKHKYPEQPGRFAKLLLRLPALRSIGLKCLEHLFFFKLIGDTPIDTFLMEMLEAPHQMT

For `CN(C)C=O`, the activity change, negative = cytotoxicity is -9.63% and 3.24% in assay [1]; -1.87% and 6.39% in [2]. Moreover, the caspase-3 activation in assay [3] was 2.75% and 2.81%. Also, the Potency entry in [4], in assay [5], in [6], in [7], in assay [8] and in [9] was “inactive” each time. The Potency entry in assay [10], in [11], in [12], in assay [13], in assay [14] and in assay [15] was “inactive” throughout. Moreover, the Potency result in [16], in [17] and in assay [20] was “inactive” throughout. Also, the max response in assay [18] was 8.45% and -9.56%; in assay [19] it was -6.03% and 8.83% and -4.93%.

Consider `O=C1c2ccccc2C(=O)C1c1ccc2ccccc2n1`, for which the Potency in assay [1] is 31.6 µM (active); in assay [13] it was 39.8 µM (active). The activity change, negative = cytotoxicity in assay [2] is -13.3%. Further, the caspase-3 activation in assay [3] is -10.4%. The Potency result in assay [4], in assay [5], in assay [6], in assay [8], in [9] and in [10] was “inactive” in each case. The Potency entry in assay [11], in assay [12], in [15], in assay [16], in assay [17] and in [20] was “inactive” each time. Besides, the max response in [18] was -20%.

Turning to `CCO`, the activity change, negative = cytotoxicity is -0.0856% in [1] and -3.41% in assay [2]. In addition, in assay [3], the caspase-3 activation is -0.073%. Besides, the Potency result in assay [4], in assay [5], in assay [6], in [7], in assay [8] and in [9] was “inactive” each time. Further, the Potency result in assay [10], in assay [11], in [12], in assay [13], in assay [14] and in assay [15] was “inactive” throughout. Also, the Potency entry in [16], in assay [17] and in assay [20] was “inactive” throughout. The results for the max response in assay [18] and in assay [19] were -6.86% and 7%, respectively.

With `Cc1ccc([N+](=O)[O-])c(C)c1`, the results for the activity change, negative = cytotoxicity in assay [1] and in [2] were -14.6% and -0.903%, respectively. In addition, the caspase-3 activation in [3] was 0.882%. In addition, the Potency result in [4], in [5], in [6], in [7], in [8] and in [9] was “inactive” throughout. Moreover, the Potency entry in assay [10], in assay [11], in assay [12], in [13], in [14] and in assay [15] was “inactive” each time. For the same compound, the Potency result in assay [16], in assay [17] and in [20] was “inactive” throughout. Further, the max response was -1.42% and 0.976% in [18]; -3.32% and -3.26% in assay [19].

For the compound `COc1c2ccoc2cc2oc(=O)ccc12`, the activity change, negative = cytotoxicity is 0.867% in assay [1] and -16.3% in assay [2]. For the same compound, the caspase-3 activation in [3] is -0.404%. In addition, the Potency result in assay [4], in [5], in assay [6], in [7], in assay [8] and in assay [9] was “inactive” throughout. Also, the Potency result in [10], in assay [11], in [12], in assay [13], in assay [14] and in assay [15] was “inactive” each time. In addition, the Potency entry in assay [16], in assay [17] and in [20] was “inactive” in each case. Further, the max response was 23.4% in assay [18] and 3.31% in assay [19].
